Source: PubChem BioAssay AID1345085 (National Center for Advancing Translational Sciences (NCATS), 2018)
Results filed as inconclusive are left out. Activity calls are given as the source filed them. Calls follow the shape of the dose curve; as a rule, active = well fitted cell-killing curve with a large enough effect; inconclusive = small, poorly fitted or top-dose-only effect, or effect the other way; inactive = no such curve, though single readings can be large or run the other way.

test system: SW626; experiment: Confirmatory qHTS for gynecologic anti-cancer compounds from libraries of approved drugs and bioactive compounds; conditions: gynecologic cancer cell panel viability, ATPlite luminescence, 48 h; series mostly up to 57.6 µM; also: nearly all actives have a fitted effect of over 55% in size
Method in brief: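 ATP-based luminescent viability (ATPlite) after 48 h drug treatment at 37 °C, 5% CO2, across 57.5 uM–0.977 nM in 1:3 steps. Cells seeded at 1,000 per well 16 h beforehand; IC50 values computed, HEK 293T as selectivity control.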
Potency is read from the fitted curve at half-maximal effect.

Structure (SMILES) | Potency
Cc1ccc(C(=O)N(CCCN)C(c2nc3cc(Cl)ccc3c(=O)n2Cc2ccccc2)C(C)C)cc1 (centres undefined) | 9.68 µM (active)
CNC1CCC(N(Cc2cccc(-c3ccncc3)c2)C(=O)c2sc3ccccc3c2Cl)CC1 (centres undefined) | 30.6 µM (active)
Nc1ccc(-c2ccc3ncc4ccc(=O)n(-c5cccc(C(F)(F)F)c5)c4c3c2)cn1 | 6.11 µM (active)
O=C(O)c1ccc(Nc2ncc3c(n2)-c2ccc(Cl)cc2C(c2c(F)cccc2F)=NC3)cc1 | inactive
